# High-throughput results from PubChem.
# GDH-TPI counter = counter-screen for M. tuberculosis FBA inhibitors: GDH-TPI coupled enzymes; 360,000 tested, 1.2% active; inhibition, % at 4.8 µM; GDH-TPI coupled enzyme counterscreen, NADH absorbance; in the data active = inhibition above about 30%;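 also: 0% = DMSO wells and 100% = wells lacking the enzyme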
# Rv3671c protease = inhibitors of M. tuberculosis serine protease Rv3671c. inhibition, % at 5.96 µM. P9WHR9. 320,000 tested, 0.048% active. AID 2606; in the data active = inhibition above about 38%;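 also: extracellular domain of Rv3671c used as enzyme; 0% = enzyme with DMSO and 100% = no enzyme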
# RecA intein inh = inhibitors of M. tuberculosis RecA intein splicing. cell-free RecA intein splicing, fluorescence. inhibition, % (concentration not given with the values). 290,000 tested, 0.75% active. AID 2221; in the data active = inhibition above about 30%;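 also: 0% = vehicle wells and 100% = reference inhibitor control wells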
# FBA Mtb inh = inhibitors of M. tuberculosis fructose-bisphosphate aldolase; P9WQA3; purified M. tuberculosis FBA, fluorescence read-out; inhibition, % at 1 µM; 360,000 tested, 2.3% active; in the data active = inhibition above about 27%;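 also: 0% = vehicle and 100% = reference inhibitor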
# Mtb UGM inh = inhibitors of M. tuberculosis UDP-galactopyranose mutase | inhibition, % at 10 µM | P9WIQ1 | purified UGM, fluorescence polarization probe displacement | 320,000 tested, 0.06% active; in the data active = inhibition above about 10%, passing the limit was not always enough
# Target sequence (P9WIQ1 whole entry, looked up): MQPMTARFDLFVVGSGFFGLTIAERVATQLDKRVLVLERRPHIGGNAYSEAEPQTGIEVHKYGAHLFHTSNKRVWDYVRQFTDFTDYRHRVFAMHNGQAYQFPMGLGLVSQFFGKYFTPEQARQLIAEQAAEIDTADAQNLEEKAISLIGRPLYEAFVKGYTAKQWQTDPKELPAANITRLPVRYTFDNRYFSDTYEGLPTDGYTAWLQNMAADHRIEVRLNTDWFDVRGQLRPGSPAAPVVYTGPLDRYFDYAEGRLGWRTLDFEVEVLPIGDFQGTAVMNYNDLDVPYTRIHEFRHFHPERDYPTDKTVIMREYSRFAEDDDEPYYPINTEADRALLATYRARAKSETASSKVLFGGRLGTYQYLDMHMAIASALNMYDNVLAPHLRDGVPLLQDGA
# Mtb bLac sens = beta-lactam sensitization of Mtb H37Rv; M. tuberculosis H37Rv growth with meropenem, percent inhibition; inhibition, % at 25 µM; 330,000 tested, 0.27% active; AID 434955; call rule not given here;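 also: growth measured after seven days incubation then overnight dye step; 0% = bacteria only wells and 100% = bacteria with antibiotic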
# Active calls of the source: *; / = no result shown; + = active, no number. This is a sample that favours compounds with a hit; in the whole collection about 4% have one here.
SMILES,GDH-TPI counter,Rv3671c protease,RecA intein inh,FBA Mtb inh,Mtb UGM inh,Mtb bLac sens
COc1ccccc1/C=C\C(=O)NCC(=O)N/N=C/c1ccc(O)cc1O,36*,7,-1,-2,4,1
COc1cc(C#Cc2c(-c3cncn3C)n(C)c3ccc(-c4ccc(OC)nc4)cc23)cc(OC)c1,14,-4,/,8,-3,99
S=c1[nH]nc(-c2ccncc2)n1/N=C/C=C/c1ccco1,25,-1,0,-2,-1,-1
COc1ccc(-c2cc(C(=O)Nc3cc(Cl)ccc3O)no2)cc1,2,-1,-4,1,-2,7
Cc1cc(=O)oc2c3c(cc(OCC(=O)NC(Cc4ccc(Cl)cc4)C(=O)O)c12)OC(C)(C)CC3 (stereo unspecified),14,9,0,+,4,-3
Cc1ccc(CN2CCSc3ccc(C(=O)NC4CCCC4)cc32)cc1,-3,-3,1,7,0,-3
CC(=O)NCCn1c(SCC(=O)NCCc2ccc(S(N)(=O)=O)cc2)nc2ccccc2c1=O,-5,-1,-1,-1,1,-2
COc1cc2ccccc2cc1C(=O)OCC(=O)N(CC(C)C)c1c(N)n(Cc2ccccc2)c(=O)[nH]c1=O,11,-1,1,24,-1,1
CCOc1ccc(Oc2ccc(NC(=O)CSc3nncn3C)cc2)cc1,5,/,/,6,/,/
Cc1csc(NC(=O)/C=C/c2ccco2)n1,33*,-1,2,-4,2,-2
N#CC(C#N)=C1C=CC=CN1/C(=C\c1ccco1)C(=O)c1ccc(Br)cc1,37*,-36,/,-1,1,-5
O=C(CSc1nnc(-c2ccccc2F)n1C1CC1)N1CCCC1,4,/,/,-2,/,/
CCOC(=O)N1CCN(c2c(Nc3ccc4c(c3)OCCO4)c(=O)c2=O)CC1,42*,5,0,2,0,-5
CNC(=S)NNC(=O)c1cc(-c2cccnc2)nc2ccccc12,7,-3,-2,-1,-1,1
CC(C)n1c(-c2ccc(N(C)C)cc2)nc2ccccc21,11,4,/,185*,1,81
Cc1ccc(/C=C(\CCC(=O)O)c2nc3ccccc3s2)cc1[N+](=O)[O-],34*,3,11,-3,1,6
O=C(NCCC1=CCCCC1)c1ccc(=O)oc1,52*,4,0,-2,1,9
O=C(N/N=C/c1ccc[nH]1)c1cccnc1,45*,3,0,0,-1,4
CCOC(=O)N1CCc2c(sc3c2C(=O)NC(c2ccccc2)N3)C1 (stereo unspecified),12,-31,-3,58*,3,2
Cc1csc(N2C(=O)C3C4CCC(O4)C3C2=O)n1 (stereo unspecified),-2,/,/,-2,/,/
COc1cc(/C=C/C(=O)c2c(O)ccc3c(C)cc(=O)oc23)ccc1O,50*,-5,-1,2,1,99
C/C(=N\Nc1ccc(C(=O)O)cc1)c1ccc(S(=O)(=O)NCc2ccco2)cc1,54*,0,0,1,-2,15
O=c1ccc2cc(OC3O[C@H](CO)[C@@H](O)[C@H](O)[C@H]3O)c(O)cc2o1 (stereo partly specified),20,8,/,/,1,6
O=C(O)CCC(=O)Nc1ccc(-c2nc3ccc(C(=O)c4ccccc4)cc3[nH]2)cc1,38*,-20,-1,1,4,-2
COc1ccc(S(=O)(=O)N2CCCC(C(=O)N3CCOCC3)C2)cc1OC (stereo unspecified),10,-10,-2,-4,2,-7
SMILES,GDH-TPI counter,Rv3671c protease,RecA intein inh,FBA Mtb inh,Mtb UGM inh,Mtb bLac sens
Cc1ccc(-c2c(C#N)c(N)n(-c3ccc(Cl)cc3)c(=O)c2C#N)cc1,31*,/,/,2,/,/
O=C(Nc1nccs1)c1ccc(-c2cccc([N+](=O)[O-])c2)o1,9,-4,2,1,-1,-6
COc1ccccc1C(NC(=O)CC(C)C)c1c(O)ccc2ccccc12 (stereo unspecified),-1,-1,-5,8,-1,0
C[C@H](CO)N1C[C@H](C)[C@@H](CN(C)Cc2ccc3c(c2)OCO3)Oc2ccc(NC(=O)Cn3cnnn3)cc2C1=O,6,-5,/,4,-4,-1
O=C(CCN1C(=O)/C(=C\c2ccccc2)SC1=S)Nc1ccc(C(=O)O)cc1,5,-18,7,-1,0,-3
N=C1SCC(=O)N1c1ncc(Cc2ccc(F)cc2)s1,31*,0,7,1,1,90
Nc1nc(-c2cc(O)ccc2[N+](=O)[O-])cc(-c2ccccc2)c1[N+](=O)[O-],33*,/,-19,3,-2,2
